Assay results reported in article PMC11102866, “Nucleosome-bound NR5A2 structure reveals pioneer factor mechanism by DNA minor groove anchor competition”.

What was measured:
[1] = molecular target: NR5A2 wild type;histone octamer (Homo sapiens;, UniProt O00482;C0HKE1;Q6ZWY9;P84244;P62806 1-541;2-130;2-126;2-136;2-103, |); assay: SeEN-seq (EMSA of nucleosome library followed by sequencing); 0.8 uM human NR5A2; 20 mM Tris-HCl pH 7.5, 120 mM NaCl, 1 mM MgCl2, 10 uM ZnCl2, 1 mM DTT, 100 ug/ml BSA, room temperature, 30 min; 0.1 uM nucleosome library; high values mean tight binding
[2] = molecular target: mouse Nr5a2 wild type;histone octamer (Mus musculus;, UniProt P45448;C0HKE1;Q6ZWY9;P84244;P62806 1-560;2-130;2-126;2-136;2-103, |); assay: SeEN-seq (EMSA of nucleosome library followed by sequencing); 1.2 uM mouse Nr5a2; 20 mM Tris-HCl pH 7.5, 120 mM NaCl, 1 mM MgCl2, 10 uM ZnCl2, 1 mM DTT, 100 ug/ml BSA, room temperature, 30 min; 0.1 uM nucleosome library; high values mean tight binding

| Binder | binding signal [1] | binding signal [2] |
| --- | --- | --- |
| 52 (nucleosome, reconstituted with mouse histones H2A, H2B, H3.3 and H4) DNA 1: ATCCTGGAGAATCCCGGTGCCGAGGCCGCTCAATTGGTCGTAGACAGCTCTAGCTCAAGGCCAACGCACGTACGCGCTGTCCCCCGCGTTTTAACCGCCAAGGGGATTACTCCCTAGTCTCCAGGCACGTGTCAGATATATACATCCTGTGAT DNA 2: ATCACAGGATGTATATATCTGACACGTGCCTGGAGACTAGGGAGTAATCCCCTTGGCGGTTAAAACGCGGGGGACAGCGCGTACGTGCGTTGGCCTTGAGCTAGAGCTGTCTACGACCAATTGAGCGGCCTCGGCACCGGGATTCTCCAGGAT | 0.917 log2 enrichment (bound/unbound, relative to Widom 601) | 1.16 log2 enrichment (bound/unbound, relative to Widom 601) |
| 48 (nucleosome, reconstituted with mouse histones H2A, H2B, H3.3 and H4) DNA 1: ATCCTGGAGAATCCCGGTGCCGAGGCCGCTCAATTGGTCGTAGACAGCTCTCAAGGCCATTAAACGCACGTACGCGCTGTCCCCCGCGTTTTAACCGCCAAGGGGATTACTCCCTAGTCTCCAGGCACGTGTCAGATATATACATCCTGTGAT DNA 2: ATCACAGGATGTATATATCTGACACGTGCCTGGAGACTAGGGAGTAATCCCCTTGGCGGTTAAAACGCGGGGGACAGCGCGTACGTGCGTTTAATGGCCTTGAGAGCTGTCTACGACCAATTGAGCGGCCTCGGCACCGGGATTCTCCAGGAT | 0.867 log2 enrichment (bound/unbound, relative to Widom 601) | 0.815 log2 enrichment (bound/unbound, relative to Widom 601) |
| 49 (nucleosome, reconstituted with mouse histones H2A, H2B, H3.3 and H4) DNA 1: ATCCTGGAGAATCCCGGTGCCGAGGCCGCTCAATTGGTCGTAGACAGCTCTTCAAGGCCATAAACGCACGTACGCGCTGTCCCCCGCGTTTTAACCGCCAAGGGGATTACTCCCTAGTCTCCAGGCACGTGTCAGATATATACATCCTGTGAT DNA 2: ATCACAGGATGTATATATCTGACACGTGCCTGGAGACTAGGGAGTAATCCCCTTGGCGGTTAAAACGCGGGGGACAGCGCGTACGTGCGTTTATGGCCTTGAAGAGCTGTCTACGACCAATTGAGCGGCCTCGGCACCGGGATTCTCCAGGAT | 1.14 log2 enrichment (bound/unbound, relative to Widom 601) | 1.11 log2 enrichment (bound/unbound, relative to Widom 601) |
| 50 (nucleosome, reconstituted with mouse histones H2A, H2B, H3.3 and H4) DNA 1: ATCCTGGAGAATCCCGGTGCCGAGGCCGCTCAATTGGTCGTAGACAGCTCTATCAAGGCCAAAACGCACGTACGCGCTGTCCCCCGCGTTTTAACCGCCAAGGGGATTACTCCCTAGTCTCCAGGCACGTGTCAGATATATACATCCTGTGAT DNA 2: ATCACAGGATGTATATATCTGACACGTGCCTGGAGACTAGGGAGTAATCCCCTTGGCGGTTAAAACGCGGGGGACAGCGCGTACGTGCGTTTTGGCCTTGATAGAGCTGTCTACGACCAATTGAGCGGCCTCGGCACCGGGATTCTCCAGGAT | 0.992 log2 enrichment (bound/unbound, relative to Widom 601) | 1.01 log2 enrichment (bound/unbound, relative to Widom 601) |
| 51 (nucleosome, reconstituted with mouse histones H2A, H2B, H3.3 and H4) DNA 1: ATCCTGGAGAATCCCGGTGCCGAGGCCGCTCAATTGGTCGTAGACAGCTCTAGTCAAGGCCAAACGCACGTACGCGCTGTCCCCCGCGTTTTAACCGCCAAGGGGATTACTCCCTAGTCTCCAGGCACGTGTCAGATATATACATCCTGTGAT DNA 2: ATCACAGGATGTATATATCTGACACGTGCCTGGAGACTAGGGAGTAATCCCCTTGGCGGTTAAAACGCGGGGGACAGCGCGTACGTGCGTTTGGCCTTGACTAGAGCTGTCTACGACCAATTGAGCGGCCTCGGCACCGGGATTCTCCAGGAT | 0.595 log2 enrichment (bound/unbound, relative to Widom 601) | 0.567 log2 enrichment (bound/unbound, relative to Widom 601) |
| 42 (nucleosome, reconstituted with mouse histones H2A, H2B, H3.3 and H4) DNA 1: ATCCTGGAGAATCCCGGTGCCGAGGCCGCTCAATTGGTCGTAGATCAAGGCCACACCGCTTAAACGCACGTACGCGCTGTCCCCCGCGTTTTAACCGCCAAGGGGATTACTCCCTAGTCTCCAGGCACGTGTCAGATATATACATCCTGTGAT DNA 2: ATCACAGGATGTATATATCTGACACGTGCCTGGAGACTAGGGAGTAATCCCCTTGGCGGTTAAAACGCGGGGGACAGCGCGTACGTGCGTTTAAGCGGTGTGGCCTTGATCTACGACCAATTGAGCGGCCTCGGCACCGGGATTCTCCAGGAT | 2.74 log2 enrichment (bound/unbound, relative to Widom 601) | 2.07 log2 enrichment (bound/unbound, relative to Widom 601) |
| 43 (nucleosome, reconstituted with mouse histones H2A, H2B, H3.3 and H4) DNA 1: ATCCTGGAGAATCCCGGTGCCGAGGCCGCTCAATTGGTCGTAGACTCAAGGCCAACCGCTTAAACGCACGTACGCGCTGTCCCCCGCGTTTTAACCGCCAAGGGGATTACTCCCTAGTCTCCAGGCACGTGTCAGATATATACATCCTGTGAT DNA 2: ATCACAGGATGTATATATCTGACACGTGCCTGGAGACTAGGGAGTAATCCCCTTGGCGGTTAAAACGCGGGGGACAGCGCGTACGTGCGTTTAAGCGGTTGGCCTTGAGTCTACGACCAATTGAGCGGCCTCGGCACCGGGATTCTCCAGGAT | 2.58 log2 enrichment (bound/unbound, relative to Widom 601) | 1.55 log2 enrichment (bound/unbound, relative to Widom 601) |
| 47 (nucleosome, reconstituted with mouse histones H2A, H2B, H3.3 and H4) DNA 1: ATCCTGGAGAATCCCGGTGCCGAGGCCGCTCAATTGGTCGTAGACAGCTTCAAGGCCACTTAAACGCACGTACGCGCTGTCCCCCGCGTTTTAACCGCCAAGGGGATTACTCCCTAGTCTCCAGGCACGTGTCAGATATATACATCCTGTGAT DNA 2: ATCACAGGATGTATATATCTGACACGTGCCTGGAGACTAGGGAGTAATCCCCTTGGCGGTTAAAACGCGGGGGACAGCGCGTACGTGCGTTTAAGTGGCCTTGAAGCTGTCTACGACCAATTGAGCGGCCTCGGCACCGGGATTCTCCAGGAT | 1.01 log2 enrichment (bound/unbound, relative to Widom 601) | 1.07 log2 enrichment (bound/unbound, relative to Widom 601) |
| 39 (nucleosome, reconstituted with mouse histones H2A, H2B, H3.3 and H4) DNA 1: ATCCTGGAGAATCCCGGTGCCGAGGCCGCTCAATTGGTCGTTCAAGGCCATAGCACCGCTTAAACGCACGTACGCGCTGTCCCCCGCGTTTTAACCGCCAAGGGGATTACTCCCTAGTCTCCAGGCACGTGTCAGATATATACATCCTGTGAT DNA 2: ATCACAGGATGTATATATCTGACACGTGCCTGGAGACTAGGGAGTAATCCCCTTGGCGGTTAAAACGCGGGGGACAGCGCGTACGTGCGTTTAAGCGGTGCTATGGCCTTGAACGACCAATTGAGCGGCCTCGGCACCGGGATTCTCCAGGAT | 0.783 log2 enrichment (bound/unbound, relative to Widom 601) | 0.704 log2 enrichment (bound/unbound, relative to Widom 601) |
| 41 (nucleosome, reconstituted with mouse histones H2A, H2B, H3.3 and H4) DNA 1: ATCCTGGAGAATCCCGGTGCCGAGGCCGCTCAATTGGTCGTAGTCAAGGCCAGCACCGCTTAAACGCACGTACGCGCTGTCCCCCGCGTTTTAACCGCCAAGGGGATTACTCCCTAGTCTCCAGGCACGTGTCAGATATATACATCCTGTGAT DNA 2: ATCACAGGATGTATATATCTGACACGTGCCTGGAGACTAGGGAGTAATCCCCTTGGCGGTTAAAACGCGGGGGACAGCGCGTACGTGCGTTTAAGCGGTGCTGGCCTTGACTACGACCAATTGAGCGGCCTCGGCACCGGGATTCTCCAGGAT | 2.28 log2 enrichment (bound/unbound, relative to Widom 601) | 1.87 log2 enrichment (bound/unbound, relative to Widom 601) |
| 46 (nucleosome, reconstituted with mouse histones H2A, H2B, H3.3 and H4) DNA 1: ATCCTGGAGAATCCCGGTGCCGAGGCCGCTCAATTGGTCGTAGACAGCTCAAGGCCAGCTTAAACGCACGTACGCGCTGTCCCCCGCGTTTTAACCGCCAAGGGGATTACTCCCTAGTCTCCAGGCACGTGTCAGATATATACATCCTGTGAT DNA 2: ATCACAGGATGTATATATCTGACACGTGCCTGGAGACTAGGGAGTAATCCCCTTGGCGGTTAAAACGCGGGGGACAGCGCGTACGTGCGTTTAAGCTGGCCTTGAGCTGTCTACGACCAATTGAGCGGCCTCGGCACCGGGATTCTCCAGGAT | 0.748 log2 enrichment (bound/unbound, relative to Widom 601) | 0.651 log2 enrichment (bound/unbound, relative to Widom 601) |
| 40 (nucleosome, reconstituted with mouse histones H2A, H2B, H3.3 and H4) DNA 1: ATCCTGGAGAATCCCGGTGCCGAGGCCGCTCAATTGGTCGTATCAAGGCCAAGCACCGCTTAAACGCACGTACGCGCTGTCCCCCGCGTTTTAACCGCCAAGGGGATTACTCCCTAGTCTCCAGGCACGTGTCAGATATATACATCCTGTGAT DNA 2: ATCACAGGATGTATATATCTGACACGTGCCTGGAGACTAGGGAGTAATCCCCTTGGCGGTTAAAACGCGGGGGACAGCGCGTACGTGCGTTTAAGCGGTGCTTGGCCTTGATACGACCAATTGAGCGGCCTCGGCACCGGGATTCTCCAGGAT | 0.693 log2 enrichment (bound/unbound, relative to Widom 601) | 0.706 log2 enrichment (bound/unbound, relative to Widom 601) |
| 45 (nucleosome, reconstituted with mouse histones H2A, H2B, H3.3 and H4) DNA 1: ATCCTGGAGAATCCCGGTGCCGAGGCCGCTCAATTGGTCGTAGACAGTCAAGGCCACGCTTAAACGCACGTACGCGCTGTCCCCCGCGTTTTAACCGCCAAGGGGATTACTCCCTAGTCTCCAGGCACGTGTCAGATATATACATCCTGTGAT DNA 2: ATCACAGGATGTATATATCTGACACGTGCCTGGAGACTAGGGAGTAATCCCCTTGGCGGTTAAAACGCGGGGGACAGCGCGTACGTGCGTTTAAGCGTGGCCTTGACTGTCTACGACCAATTGAGCGGCCTCGGCACCGGGATTCTCCAGGAT | 0.761 log2 enrichment (bound/unbound, relative to Widom 601) | 0.671 log2 enrichment (bound/unbound, relative to Widom 601) |
| 44 (nucleosome, reconstituted with mouse histones H2A, H2B, H3.3 and H4) DNA 1: ATCCTGGAGAATCCCGGTGCCGAGGCCGCTCAATTGGTCGTAGACATCAAGGCCACCGCTTAAACGCACGTACGCGCTGTCCCCCGCGTTTTAACCGCCAAGGGGATTACTCCCTAGTCTCCAGGCACGTGTCAGATATATACATCCTGTGAT DNA 2: ATCACAGGATGTATATATCTGACACGTGCCTGGAGACTAGGGAGTAATCCCCTTGGCGGTTAAAACGCGGGGGACAGCGCGTACGTGCGTTTAAGCGGTGGCCTTGATGTCTACGACCAATTGAGCGGCCTCGGCACCGGGATTCTCCAGGAT | 2.41 log2 enrichment (bound/unbound, relative to Widom 601) | 1.31 log2 enrichment (bound/unbound, relative to Widom 601) |
| 7 (nucleosome, reconstituted with mouse histones H2A, H2B, H3.3 and H4) DNA 1: ATCCTGGAGTCAAGGCCAGCCGAGGCCGCTCAATTGGTCGTAGACAGCTCTAGCACCGCTTAAACGCACGTACGCGCTGTCCCCCGCGTTTTAACCGCCAAGGGGATTACTCCCTAGTCTCCAGGCACGTGTCAGATATATACATCCTGTGAT DNA 2: ATCACAGGATGTATATATCTGACACGTGCCTGGAGACTAGGGAGTAATCCCCTTGGCGGTTAAAACGCGGGGGACAGCGCGTACGTGCGTTTAAGCGGTGCTAGAGCTGTCTACGACCAATTGAGCGGCCTCGGCTGGCCTTGACTCCAGGAT | 2.59 log2 enrichment (bound/unbound, relative to Widom 601) | 2.08 log2 enrichment (bound/unbound, relative to Widom 601) |
